Sfp inh: inhibitors of Bacillus subtilis Sfp phosphopantetheinyl transferase | Potency, µM, usual class: inhibitors | hit rate 3.5% among 310,000 | Biochemical Sfp PPTase activity, qHTS | Q9F4F7;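 note: the enzyme is Sfp with the accession as filed and its product quenches rhodamine fluorescence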
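With Hepes-Na pH 7.6 buffer containing 10 mM MgCl2, Sfp (15 nM) modified BHQ-2-YbbR (12.5 uM) using rhodamine-CoA (5 uM). Two reads 30 minutes apart at 525/598 nm yielded each well's rate.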
HP1b binding inh: inhibitors of HP1-beta chromodomain binding to methylated histone tails; P83916; AlphaScreen HP1-beta / biotin-H3K9me3 peptide binding; Potency, µM (doses to about 114 µM), hits mostly inhibitors; hit rate 0.56% among 390,000; AID 540317; note: nearly all actives have a fitted effect of over 70% in size
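HP1-beta protein (50 nM final) preincubated 30 min at room temperature with biotinylated H3(1-18)K9me3 peptide (50 nM) in PBS pH 7.4, 0.01% Tween-20, then compound added for 30 min. AlphaScreen streptavidin donor/nickel chelate acceptor beads (10 ug/mL final), 30 min dark, luminescence read.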
L3MBTL1 inh: inhibitors of human L3MBTL1. Q9Y468. AlphaScreen L3MBTL1–H3K9me1 peptide binding. Potency, µM (titrated, usually from 57.1 µM), most hits filed as inhibitors. hit rate 0.66% among 230,000; note: nearly all actives have a fitted effect of over 60% in size
Target sequence (Q9Y468 whole entry, looked up): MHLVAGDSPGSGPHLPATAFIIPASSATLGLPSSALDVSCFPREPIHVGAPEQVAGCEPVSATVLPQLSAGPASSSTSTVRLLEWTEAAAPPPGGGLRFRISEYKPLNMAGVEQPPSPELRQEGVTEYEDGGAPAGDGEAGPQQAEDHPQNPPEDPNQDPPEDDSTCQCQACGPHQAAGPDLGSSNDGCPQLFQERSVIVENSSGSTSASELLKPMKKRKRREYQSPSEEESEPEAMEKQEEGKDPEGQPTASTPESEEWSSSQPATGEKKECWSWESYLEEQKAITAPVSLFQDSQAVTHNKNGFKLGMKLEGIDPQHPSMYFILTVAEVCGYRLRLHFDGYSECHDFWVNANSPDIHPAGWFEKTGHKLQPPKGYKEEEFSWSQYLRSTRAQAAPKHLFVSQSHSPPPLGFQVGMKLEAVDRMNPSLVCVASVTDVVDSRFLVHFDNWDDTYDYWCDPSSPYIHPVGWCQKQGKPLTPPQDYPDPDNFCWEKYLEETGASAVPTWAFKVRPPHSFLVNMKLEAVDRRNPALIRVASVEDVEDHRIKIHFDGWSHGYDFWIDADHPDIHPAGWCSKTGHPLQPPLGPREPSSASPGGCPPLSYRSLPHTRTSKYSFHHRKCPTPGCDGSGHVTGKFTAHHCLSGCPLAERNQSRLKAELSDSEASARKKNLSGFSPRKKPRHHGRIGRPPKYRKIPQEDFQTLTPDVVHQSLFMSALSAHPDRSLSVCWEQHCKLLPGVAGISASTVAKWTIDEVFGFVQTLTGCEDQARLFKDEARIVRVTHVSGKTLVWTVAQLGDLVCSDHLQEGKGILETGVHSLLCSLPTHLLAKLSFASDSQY
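Displacement of a biotinylated histone H3(1-15) peptide monomethylated at Lys9 (75 nM) from L3MBTL1 (50 nM) was measured by AlphaScreen after a 30 min room-temperature compound incubation; cefsulodin titration served as intraplate control.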
G9a block: inhibitors of human histone lysine methyltransferase G9a. hit rate 8.8% among 350,000. G9a H3K9 monomethylation, AlphaScreen, 2 h. Potency, µM (series often up to 102 µM), usual class: inhibitors. Q96KQ7; note: nearly all actives have a fitted effect of over 75% in size
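Compounds were preincubated with 20 nM G9a for 15 min, after which biotinylated H3K9 peptide (500 nM) and SAM (20 uM) started a 2 h room-temperature reaction. Monomethylated product was quantified by antibody-based AlphaScreen chemiluminescence.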
BAZ2B block: blocks human BAZ2B; AID 504333; AlphaScreen BAZ2B-H3K14Ac peptide displacement; Q9UIF8; Potency, µM (top dose mostly 114 µM), most hits filed as inhibitors; hit rate 4.4% among 360,000; note: nearly all actives have a fitted effect of over 60% in size
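Protein-peptide AlphaScreen: BAZ2B 50 nM, b-H3K14Ac 50 nM, 1x PBS pH 7.4 + 0.01% Tween-20. Preincubation 30 min RT; cpd 30 min RT (top 110 uM); beads 20 min RT, light-protected.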
JMJD2A Tudor: blocks the human JMJD2A Tudor domain; hit rate 4.4% among 390,000; Potency, µM (top dose mostly 114 µM), hits mostly inhibitors; AlphaScreen JMJD2A-Tudor / H3K4me3 peptide binding; AID 504339; note: nearly all actives have a fitted effect of over 50% in size
A number is an active result; n = inactive; u = inconclusive; x = no result given; [ ] = another dose, or the depositor's remark. This is a sample that favours compounds with a hit; in the whole collection about 12% have one here. Calls come from the whole dose curve; as a rule, active = well fitted curve in the direction sought with a large enough effect; inconclusive = small, poorly fitted or top-dose-only effect, or another doubt; inactive = no such curve, though single readings can be large; an effect the other way counts as inactive or inconclusive.

SMILES | Sfp inh | HP1b binding inh | L3MBTL1 inh | G9a block | BAZ2B block | JMJD2A Tudor
CC(C)(C)c1ccc(S(=O)(=O)Nc2ccccn2)cc1 | n | n | n | x | n | n
C=CCn1c(O)c(CN2CCCCC2)c(C)c(C#N)c1=O | n | n | n | 50.1µM | n | n
COc1ccc(CNC(=O)CCC2N=C3c4ccccc4N=C(SCc4ccc(F)cc4)N3C2=O)cc1 (configuration not stated) | x | n | x | n | n | n
CSCCC(NC(=O)c1ccccc1Cl)C(=O)Nc1cccc(S(=O)(=O)N2CCCC2)c1 (configuration not stated) | x | n | n | 45µM | n | n
O=C(NCCc1nc2ccccc2n1CCCOc1ccc2ccccc2c1)C1CCCCC1 | x | n | x | x | x | n
CCCOc1ccc(C2C(=O)N(C3CCCCCC3)CC(=O)N2CCC2=CCCCC2)cc1OC (configuration not stated) | x | n | x | n | n | n
Cc1nnsc1C(=O)NNS(=O)(=O)c1ccccc1 | n | n | n | n[12.7 µM] | u | u
COc1cc2c(cc1NC(=O)c1ccccc1C)n(C)c(=O)n2C | x | n | x | n | 50µM | n
CC1CCN(S(=O)(=O)c2nnc(NC(=O)c3ccccc3Br)s2)CC1 | n | n | n | n | n | n
CCc1cc2c(NCCN3CCCCC3)ncnc2s1 | n | n | x | 50.1µM | n | u
COc1cccc2cc(C(=O)NNC(=O)c3ccc(Br)cc3)c(=O)oc12 | n | u | n | 45µM | n | 79µM
CCOC(=O)c1cc(-c2ccccc2)n(CCC(=O)NC(C)CC)c1C (configuration not stated) | n | n | n | n | n | n
O=C(CCCN1C(=O)/C(=C/c2ccco2)SC1=S)Nc1cccc(C(=O)O)c1 | 25µM | u | n | x | 45µM | u
COc1ccc(CC(=O)Nc2nc(-c3ccc(OC)c(OC)c3)cs2)cc1OC | n | n | x | n | u | u
COc1cc(OC)c(OC)cc1CNc1sc2c(c1C(=O)Nc1ccccc1OC)CCC2 | x | n | x | 13µM | n | u
COc1ccc(C)cc1NC(=O)CCS(=O)(=O)c1cc2c3c(c1)CCN3C(=O)CC2 | x | 71µM | x | 8.9µM | n | 32µM
COc1ccccc1N1CCN(C(=O)COc2cc(C)ccc2C)CC1 | n | u | n | n | n | 20µM
CCCCc1ccc(-n2nc3cc(C)c(NC(=O)Cc4ccccc4)cc3n2)cc1 | x | n | x | 1.41µM | u | 50.1µM
CCc1cnc2c(c1SCC(=O)Nc1ccc(Cl)cc1)c(=O)n(C)c(=O)n2C | x | n | x | n | n | n
CCCCNC(=S)N=Nc1c(O)n(Cc2ccccc2)c2ccccc12 | u | u | n | 32µM | u | u
COc1ccc(CCNC(=O)CCCCn2c(=O)c3ccccc3n(Cc3cc(C)ccc3C)c2=O)cc1OC | x | n | x | n | n | n
O=[N+]([O-])c1ccc2nc(-c3ccccc3)oc2c1 | n | n | u | 39.8µM | n | n
Cc1ccccc1-n1c(Cc2cccs2)n[nH]c1=S | u | n | n | u | n | 8.9µM
O=C(Nc1ccc(NC(=O)c2ccccc2Br)cc1)c1ccccc1 | n | n | n | x | n | n
Cc1ccc(S(=O)(=O)Nn2c(C)ccc2C)cc1 | 56µM | n | x | n[2.33 µM] | u | 50µM
SMILES | Sfp inh | HP1b binding inh | L3MBTL1 inh | G9a block | BAZ2B block | JMJD2A Tudor
O=[N+]([O-])c1nn(-c2ccc(Cl)cc2)n(O)c1=NCc1cccnc1 | n | n | n | u | u | u
c1ccc(-c2ccc(OCCN3CCCC3)cc2)cc1 | n | x | x | x | x | x
COc1cc(NC(=O)c2ccc(C)c(Cl)c2)ccc1NC(=O)c1cc2ccccc2o1 | x | n | x | n | u | n
O=C(CSc1ncn[nH]1)N1N=C2/C(=C/c3ccccc3)CCCC2C1c1ccccc1 (configuration not stated) | n | n | n | 11µM | n | u
Cc1sc2ncnc(NCCN3CCOCC3)c2c1C | n | n | x | 8.91µM | 50.1µM | 1.58µM
S=c1[nH]nc(-c2cccnc2)n1/N=C/C=C/c1ccco1 | 16µM | n | 22µM | x | 45µM | 20µM
CC1=CC(C)(C)Nc2ccc(OC(=O)CN3C(=O)CCC3=O)cc21 | n | n | x | n[12.7 µM] | n | n
CCc1ccc(CN(C)CC(O)COc2cccc3ccccc23)cc1 (configuration not stated) | u | u | x | 22.4µM | n | 2.51µM
COc1c2c(c(C(=O)/C=C/C(C)=C/c3ccccc3)c3c1OCO3)CCN(C)C2 | n | x | x | x | x | x
CCOC(=O)c1c(NC(=O)OC)sc2c1CCC2 | 32µM | n | n | n | n | n
O=C(O)/C=C/c1ccc2ccccc2n1 | n | n | n[11.4 µM] | n | n | n

Screening results from PubChem BioAssay.
